Laboratory results as given in PubChem BioAssay AID1159580 (chemical genetic matrix, 2015).
Screen size: about 5,500 compounds; about 2,000 (36%) were called active. Roughly 18% stayed inconclusive and do not appear here. No stated cut-off is given here; in the data, active means normalized growth mostly below about 0.91 (no sharp cut-off); inconclusive means no clear call, values can overlap the other calls; inactive means mostly above about 0.92. The list shows a part of the results.

Experiment: chemical genetic growth profiling, strain panel (AID 1159580);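 further: tested at 20 µM; growth read once vehicle control cultures reached saturation at 30 °C; 1 = growth at the plate median or of vehicle wells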
Settings: growth OD

Measured: normalized growth

c1ccc(OCCOc2ccccn2)nc1
inactive: S. cerevisiae deletion strains, locus YAL013W, strain DEP1, stronger effect = lower value 1.03 | S. cerevisiae deletion strains, locus YBR229C, strain ROT2, stronger effect = lower value 0.999 | S. cerevisiae deletion strains, locus YCL061C, strain MRC1, stronger effect = lower value 0.992 | S. cerevisiae deletion strains, locus YDL101C, strain DUN1, stronger effect = lower value 1.01 | S. cerevisiae deletion strains, locus YDL134C, strain PPH21, stronger effect = lower value 0.994 | S. cerevisiae deletion strains, locus YDR150W, strain NUM1, stronger effect = lower value 0.972 | S. cerevisiae deletion strains, locus YEL061C, strain CIN8, stronger effect = lower value 1 | S. cerevisiae deletion strains, locus YGR078C, strain PAC10, stronger effect = lower value 1 | S. cerevisiae deletion strains, locus YHR030C, strain SLT2, stronger effect = lower value 1.06 | S. cerevisiae deletion strains, locus YHR087W, strain rtc3, stronger effect = lower value 0.992 | S. cerevisiae deletion strains, locus YJR043C, strain POL32, stronger effect = lower value 0.995 | S. cerevisiae deletion strains, locus YJR075W, strain HOC1, stronger effect = lower value 1 | S. cerevisiae deletion strains, locus YKL190W, strain CNB1, stronger effect = lower value 0.998 | S. cerevisiae deletion strains, locus YLR039C, strain RIC1, stronger effect = lower value 0.999 | S. cerevisiae deletion strains, locus YLR058C, strain SHM2 (second series), stronger effect = lower value 0.996 | S. cerevisiae deletion strains, locus YLR085C, strain ARP6, stronger effect = lower value 1 | S. cerevisiae deletion strains, locus YLR262C, strain YPT6, stronger effect = lower value 1.05 | S. cerevisiae deletion strains, locus YML094W, strain GIM5, stronger effect = lower value 1.01 | S. cerevisiae deletion strains, locus YMR219W, strain ESC1, stronger effect = lower value 1.01 | S. cerevisiae deletion strains, locus YMR263W, strain SAP30, stronger effect = lower value 0.985 | S. cerevisiae deletion strains, locus YMR307W, strain GAS1, stronger effect = lower value 0.959 | S. cerevisiae deletion strains, locus YNL128W, strain TEP1, stronger effect = lower value 1 | S. cerevisiae deletion strains, locus YNL153C, strain GIM3, stronger effect = lower value 0.997 | S. cerevisiae deletion strains, locus YNL298W, strain CLA4 (second series), stronger effect = lower value 0.978 | S. cerevisiae deletion strains, locus YNL322C, strain KRE1, stronger effect = lower value 1.01 | S. cerevisiae deletion strains, locus YNR030W, strain Alg12, stronger effect = lower value 1 | S. cerevisiae deletion strains, locus YPL055C, strain LGE1, stronger effect = lower value 0.982 | S. cerevisiae deletion strains, locus YPL241C, strain CIN2, stronger effect = lower value 0.988 | S. cerevisiae deletion strains, locus YPR135W, strain CTF4, stronger effect = lower value 1.13 | S. cerevisiae strains, strain wild type, stronger effect = lower value 1
